The source of these data is PMC7862700, “An all-to-all approach to the identification of sequence-specific readers for epigenetic DNA modifications on cytosine”.

Experiment in all cases: DAPPL (digital affinity profiling via proximity ligation, sequencing); 10 mM Tris-HCl pH 7.5, 50 mM NaCl, 1 mM DTT, 4% glycerol, room temperature, 30 min; GST-TFs on glutathione beads, 16-mer random dsDNA library, 0.1% formaldehyde crosslink after washing; high values mean tight binding
Assay [1] concerns the target T1, FLI1 (Homo sapiens, UniProt Q01543 1-452).
T1 sequence: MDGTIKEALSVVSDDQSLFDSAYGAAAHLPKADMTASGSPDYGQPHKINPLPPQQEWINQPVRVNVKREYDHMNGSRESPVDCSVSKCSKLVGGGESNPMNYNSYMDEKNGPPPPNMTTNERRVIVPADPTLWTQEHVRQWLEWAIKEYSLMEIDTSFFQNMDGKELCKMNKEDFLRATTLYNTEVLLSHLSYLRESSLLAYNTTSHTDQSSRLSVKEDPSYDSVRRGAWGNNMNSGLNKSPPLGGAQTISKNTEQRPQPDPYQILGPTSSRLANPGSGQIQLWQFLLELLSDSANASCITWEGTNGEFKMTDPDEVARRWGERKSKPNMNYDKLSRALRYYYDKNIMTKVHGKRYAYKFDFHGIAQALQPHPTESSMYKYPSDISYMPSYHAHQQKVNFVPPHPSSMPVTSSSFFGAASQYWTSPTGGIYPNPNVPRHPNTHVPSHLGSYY
Conditions: protein: recombinant; tags: N-terminal GST; dsDNA, one strand shown. The essentials:
(§1)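 Binding signal is given per hexamer as its read frequency for a factor divided by its frequency in the tag-only sample. GST-fused human transcription factors were expressed in yeast, captured on glutathione beads, barcoded with DNA and pooled with that sample, then incubated with 200 nmole of a 16-mer random double-stranded DNA library in Tris/NaCl/DTT/glycerol buffer for 30 min at room temperature. The pools were then washed, crosslinked, proximity-ligated, amplified by PCR and sequenced on an Illumina NextSeq500.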

The target in assay [2] is T2, ELK1 (Homo sapiens, UniProt P19419 1-428).
T2 sequence: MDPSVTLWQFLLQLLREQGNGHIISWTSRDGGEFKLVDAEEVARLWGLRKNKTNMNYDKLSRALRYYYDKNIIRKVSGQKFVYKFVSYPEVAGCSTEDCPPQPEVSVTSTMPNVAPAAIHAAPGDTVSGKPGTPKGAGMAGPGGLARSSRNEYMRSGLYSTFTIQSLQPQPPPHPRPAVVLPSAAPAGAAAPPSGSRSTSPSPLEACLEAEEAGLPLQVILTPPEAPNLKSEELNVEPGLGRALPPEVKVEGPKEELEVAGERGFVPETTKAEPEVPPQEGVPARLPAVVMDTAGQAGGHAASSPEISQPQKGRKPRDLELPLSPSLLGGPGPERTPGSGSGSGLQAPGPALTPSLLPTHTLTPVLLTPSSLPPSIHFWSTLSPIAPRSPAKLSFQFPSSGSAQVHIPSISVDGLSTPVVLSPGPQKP
To be noted: protein: recombinant; tags: N-terminal GST; dsDNA, one strand shown. In a few lines:
as §1

Assay [3] concerns the target T3, GABPA (Homo sapiens, UniProt Q06546 1-454).
T3 sequence: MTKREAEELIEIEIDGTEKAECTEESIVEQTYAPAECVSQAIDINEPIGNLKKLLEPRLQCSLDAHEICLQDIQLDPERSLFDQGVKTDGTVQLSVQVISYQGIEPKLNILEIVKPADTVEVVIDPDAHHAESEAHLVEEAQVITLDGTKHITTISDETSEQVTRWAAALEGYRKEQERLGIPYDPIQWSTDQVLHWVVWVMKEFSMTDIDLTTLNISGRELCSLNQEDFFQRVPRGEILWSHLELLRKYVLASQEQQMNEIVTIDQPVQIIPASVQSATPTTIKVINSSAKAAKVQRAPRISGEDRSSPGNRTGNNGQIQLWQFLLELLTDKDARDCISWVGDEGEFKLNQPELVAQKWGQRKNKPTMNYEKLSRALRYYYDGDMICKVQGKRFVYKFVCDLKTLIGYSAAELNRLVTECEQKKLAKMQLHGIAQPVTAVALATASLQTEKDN
To be noted: protein: recombinant; tags: N-terminal GST; dsDNA, one strand shown. In a few lines:
as §1

Assay [4] has as its target T4, ERG (Homo sapiens, UniProt P11308 1-479).
T4 sequence: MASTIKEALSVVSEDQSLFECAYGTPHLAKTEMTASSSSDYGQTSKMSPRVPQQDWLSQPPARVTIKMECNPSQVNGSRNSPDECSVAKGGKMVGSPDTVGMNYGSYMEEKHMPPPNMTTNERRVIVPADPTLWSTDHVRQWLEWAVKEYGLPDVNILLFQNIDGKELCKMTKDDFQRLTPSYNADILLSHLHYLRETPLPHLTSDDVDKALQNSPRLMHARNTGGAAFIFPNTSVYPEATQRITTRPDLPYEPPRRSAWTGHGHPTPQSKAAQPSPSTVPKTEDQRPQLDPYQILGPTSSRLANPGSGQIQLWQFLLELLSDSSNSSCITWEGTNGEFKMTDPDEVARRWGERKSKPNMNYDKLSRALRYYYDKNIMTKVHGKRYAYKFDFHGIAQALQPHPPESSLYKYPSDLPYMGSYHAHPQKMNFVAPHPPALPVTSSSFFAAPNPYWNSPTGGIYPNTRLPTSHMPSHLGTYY
Conditions: protein: recombinant; tags: N-terminal GST; dsDNA, one strand shown. In a few lines: as §1

Assay [5] deals with ELF1 (Homo sapiens, UniProt P32519 1-619). To be noted: protein: recombinant; tags: N-terminal GST; dsDNA, one strand shown. In a few lines: as §1
Chain of ELF1 (P32519 whole entry): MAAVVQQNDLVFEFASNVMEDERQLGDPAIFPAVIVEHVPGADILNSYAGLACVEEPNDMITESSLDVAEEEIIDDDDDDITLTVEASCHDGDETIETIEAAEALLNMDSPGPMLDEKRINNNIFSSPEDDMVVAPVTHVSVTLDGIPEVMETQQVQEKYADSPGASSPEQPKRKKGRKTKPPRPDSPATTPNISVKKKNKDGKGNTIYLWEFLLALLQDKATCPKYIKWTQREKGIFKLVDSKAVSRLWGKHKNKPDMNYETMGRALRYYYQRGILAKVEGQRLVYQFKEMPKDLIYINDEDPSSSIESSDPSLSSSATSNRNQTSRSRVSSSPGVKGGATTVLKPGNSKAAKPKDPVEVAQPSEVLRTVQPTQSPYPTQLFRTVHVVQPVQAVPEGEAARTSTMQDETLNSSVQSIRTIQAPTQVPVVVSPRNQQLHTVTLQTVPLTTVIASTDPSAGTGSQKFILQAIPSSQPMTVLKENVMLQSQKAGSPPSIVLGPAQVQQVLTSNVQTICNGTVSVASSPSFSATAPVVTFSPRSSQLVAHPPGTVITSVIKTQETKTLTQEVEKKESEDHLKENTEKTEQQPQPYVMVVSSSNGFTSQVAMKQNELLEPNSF
Assay [6] deals with T5, EHF (Homo sapiens, UniProt Q9NZC4 1-300).
T5 sequence: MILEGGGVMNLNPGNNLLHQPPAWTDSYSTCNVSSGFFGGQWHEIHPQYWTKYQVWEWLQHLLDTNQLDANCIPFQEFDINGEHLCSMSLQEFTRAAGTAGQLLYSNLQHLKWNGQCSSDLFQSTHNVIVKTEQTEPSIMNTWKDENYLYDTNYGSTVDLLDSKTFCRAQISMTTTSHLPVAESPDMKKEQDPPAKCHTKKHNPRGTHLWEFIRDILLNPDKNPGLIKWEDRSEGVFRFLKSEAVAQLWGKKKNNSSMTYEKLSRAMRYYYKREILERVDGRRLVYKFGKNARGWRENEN
To be noted: protein: recombinant; tags: N-terminal GST; dsDNA, one strand shown. In a few lines: as §1

Assay [7] deals with SPI1 (Homo sapiens, UniProt P17947 1-270). Conditions: protein: recombinant; tags: N-terminal GST; dsDNA, one strand shown. The essentials:
as §1

Assay [8] addresses SPIB (Homo sapiens, UniProt Q01892 1-262). To be noted: protein: recombinant; tags: N-terminal GST; dsDNA, one strand shown. The essentials: as §1
Assay [9] has as its target T6, ELK3 (Homo sapiens, UniProt P41970 1-407).
T6 sequence: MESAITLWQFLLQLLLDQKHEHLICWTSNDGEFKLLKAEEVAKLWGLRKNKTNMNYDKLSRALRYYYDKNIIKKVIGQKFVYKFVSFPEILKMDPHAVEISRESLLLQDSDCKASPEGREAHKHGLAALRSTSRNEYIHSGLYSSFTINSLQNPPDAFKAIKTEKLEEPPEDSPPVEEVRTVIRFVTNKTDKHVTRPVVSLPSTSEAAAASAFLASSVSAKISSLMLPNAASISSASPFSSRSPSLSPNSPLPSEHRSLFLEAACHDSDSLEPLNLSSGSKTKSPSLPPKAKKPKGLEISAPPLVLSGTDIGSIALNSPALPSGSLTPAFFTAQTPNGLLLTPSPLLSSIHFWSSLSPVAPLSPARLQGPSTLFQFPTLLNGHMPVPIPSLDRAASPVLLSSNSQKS
To be noted: protein: recombinant; tags: N-terminal GST; dsDNA, one strand shown. The essentials:
as §1

In assay [10] the target is T7, FEV (Homo sapiens, UniProt Q99581 1-238).
T7 sequence: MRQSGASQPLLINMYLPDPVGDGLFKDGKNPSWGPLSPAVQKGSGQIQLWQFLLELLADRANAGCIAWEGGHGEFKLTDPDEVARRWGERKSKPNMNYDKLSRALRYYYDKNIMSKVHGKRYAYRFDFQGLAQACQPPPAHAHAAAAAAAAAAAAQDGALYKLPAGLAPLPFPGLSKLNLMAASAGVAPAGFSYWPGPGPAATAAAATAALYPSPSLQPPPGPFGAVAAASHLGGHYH
Conditions: protein: recombinant; tags: N-terminal GST; dsDNA, one strand shown. The essentials: as §1

Assay [11] concerns the target ETV5 (Homo sapiens, UniProt P41161 1-510). Conditions: protein: recombinant; tags: N-terminal GST; dsDNA, one strand shown. In a few lines: as §1
Assay [12] addresses HSF1 (Homo sapiens, UniProt Q00613 1-529). Conditions: protein: recombinant; tags: N-terminal GST; chain copies: 3; dsDNA, one strand shown. In a few lines:
as §1

In assay [13] the target is T8, SPIC (Homo sapiens, UniProt Q8N5J4 1-248).
T8 sequence: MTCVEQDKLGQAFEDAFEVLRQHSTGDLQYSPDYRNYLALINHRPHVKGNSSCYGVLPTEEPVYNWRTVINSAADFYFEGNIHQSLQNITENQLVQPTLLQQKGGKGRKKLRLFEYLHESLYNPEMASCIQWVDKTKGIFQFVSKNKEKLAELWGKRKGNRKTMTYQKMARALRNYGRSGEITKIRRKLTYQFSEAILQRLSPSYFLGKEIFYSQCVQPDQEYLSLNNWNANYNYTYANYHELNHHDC
To be noted: protein: recombinant; tags: N-terminal GST; dsDNA, one strand shown. In a few lines:
as §1

For assay [14], the target named is ELF4 (Homo sapiens, UniProt Q99607 1-663). To be noted: protein: recombinant; tags: N-terminal GST; dsDNA, one strand shown. The essentials: as §1
Chain of ELF4 (Q99607 whole entry): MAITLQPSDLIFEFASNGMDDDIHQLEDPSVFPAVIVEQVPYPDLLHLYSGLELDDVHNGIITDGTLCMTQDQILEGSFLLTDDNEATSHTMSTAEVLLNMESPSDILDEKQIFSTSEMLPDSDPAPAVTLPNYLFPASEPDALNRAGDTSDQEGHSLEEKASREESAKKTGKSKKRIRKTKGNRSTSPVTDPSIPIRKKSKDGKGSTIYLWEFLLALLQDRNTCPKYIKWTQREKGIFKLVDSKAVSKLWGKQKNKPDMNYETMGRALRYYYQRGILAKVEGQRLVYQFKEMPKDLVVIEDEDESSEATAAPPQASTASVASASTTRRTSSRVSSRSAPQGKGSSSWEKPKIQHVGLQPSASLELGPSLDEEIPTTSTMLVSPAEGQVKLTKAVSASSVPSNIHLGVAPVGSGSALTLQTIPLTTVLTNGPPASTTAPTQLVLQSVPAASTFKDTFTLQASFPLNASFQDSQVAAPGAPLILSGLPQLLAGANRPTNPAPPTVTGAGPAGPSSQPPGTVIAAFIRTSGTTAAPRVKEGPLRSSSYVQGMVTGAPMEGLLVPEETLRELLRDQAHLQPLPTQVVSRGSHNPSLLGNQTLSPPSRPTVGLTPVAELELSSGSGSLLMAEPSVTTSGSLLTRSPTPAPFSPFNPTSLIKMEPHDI
Assay [15] concerns the target T9, ELK4 (Homo sapiens, UniProt P28324-2 1-405).
T9 sequence: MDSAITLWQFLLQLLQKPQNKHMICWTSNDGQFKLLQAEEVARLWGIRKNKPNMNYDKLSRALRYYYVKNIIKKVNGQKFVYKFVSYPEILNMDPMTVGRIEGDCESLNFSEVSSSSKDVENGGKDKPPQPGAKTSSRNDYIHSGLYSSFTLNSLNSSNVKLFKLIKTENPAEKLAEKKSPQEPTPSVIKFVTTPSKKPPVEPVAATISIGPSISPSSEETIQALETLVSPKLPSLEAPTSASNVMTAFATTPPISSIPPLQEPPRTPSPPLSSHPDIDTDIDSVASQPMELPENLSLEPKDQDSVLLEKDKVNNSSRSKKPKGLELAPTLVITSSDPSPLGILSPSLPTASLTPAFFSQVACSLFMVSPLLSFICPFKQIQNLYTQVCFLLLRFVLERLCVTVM
To be noted: protein: recombinant; tags: N-terminal GST; dsDNA, one strand shown. The essentials:
as §1

In assay [16] the target is T10, ETV2 (Homo sapiens, UniProt O00321 1-342).
T10 sequence: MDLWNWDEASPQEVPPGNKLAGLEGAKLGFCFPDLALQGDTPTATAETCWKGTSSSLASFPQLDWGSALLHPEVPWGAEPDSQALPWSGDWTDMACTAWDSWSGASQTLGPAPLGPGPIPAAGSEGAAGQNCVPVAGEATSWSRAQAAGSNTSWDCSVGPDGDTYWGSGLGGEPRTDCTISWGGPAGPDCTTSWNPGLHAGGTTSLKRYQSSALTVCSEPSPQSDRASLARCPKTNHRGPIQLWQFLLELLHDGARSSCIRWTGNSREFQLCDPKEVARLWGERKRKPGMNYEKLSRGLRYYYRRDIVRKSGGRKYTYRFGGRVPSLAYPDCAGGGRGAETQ
To be noted: protein: recombinant; tags: N-terminal GST; dsDNA, one strand shown. In a few lines: as §1

Assay [17] concerns the target T11, ELF3 (Homo sapiens, UniProt P78545 1-371).
T11 sequence: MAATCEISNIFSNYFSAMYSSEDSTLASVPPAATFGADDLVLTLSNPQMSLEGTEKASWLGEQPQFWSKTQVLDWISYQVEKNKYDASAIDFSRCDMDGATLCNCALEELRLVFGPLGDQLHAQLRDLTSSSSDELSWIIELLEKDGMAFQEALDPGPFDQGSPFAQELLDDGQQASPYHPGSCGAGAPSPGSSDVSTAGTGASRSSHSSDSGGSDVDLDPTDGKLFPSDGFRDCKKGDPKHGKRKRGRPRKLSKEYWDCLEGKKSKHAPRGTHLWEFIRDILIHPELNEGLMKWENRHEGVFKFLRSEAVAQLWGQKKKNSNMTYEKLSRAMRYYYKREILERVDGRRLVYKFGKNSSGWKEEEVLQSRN
Conditions: protein: recombinant; tags: N-terminal GST; dsDNA, one strand shown. In a few lines:
as §1

The target of assay [18] is CRX (Homo sapiens, UniProt O43186 1-299). To be noted: protein: recombinant; tags: N-terminal GST; dsDNA, one strand shown. The essentials:
as §1

In assay [19] the target is ETV1 (Homo sapiens, UniProt P50549 1-477). Conditions: protein: recombinant; tags: N-terminal GST; dsDNA, one strand shown. The essentials:
as §1

Chain of SPIB (Q01892 whole entry): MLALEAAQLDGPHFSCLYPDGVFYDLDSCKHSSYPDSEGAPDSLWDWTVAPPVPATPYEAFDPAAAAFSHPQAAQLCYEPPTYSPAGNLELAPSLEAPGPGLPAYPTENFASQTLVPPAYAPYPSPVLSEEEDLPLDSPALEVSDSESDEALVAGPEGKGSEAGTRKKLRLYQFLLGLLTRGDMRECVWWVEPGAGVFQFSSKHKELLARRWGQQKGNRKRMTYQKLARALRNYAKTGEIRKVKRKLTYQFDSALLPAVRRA
Chain of HSF1 (Q00613 whole entry): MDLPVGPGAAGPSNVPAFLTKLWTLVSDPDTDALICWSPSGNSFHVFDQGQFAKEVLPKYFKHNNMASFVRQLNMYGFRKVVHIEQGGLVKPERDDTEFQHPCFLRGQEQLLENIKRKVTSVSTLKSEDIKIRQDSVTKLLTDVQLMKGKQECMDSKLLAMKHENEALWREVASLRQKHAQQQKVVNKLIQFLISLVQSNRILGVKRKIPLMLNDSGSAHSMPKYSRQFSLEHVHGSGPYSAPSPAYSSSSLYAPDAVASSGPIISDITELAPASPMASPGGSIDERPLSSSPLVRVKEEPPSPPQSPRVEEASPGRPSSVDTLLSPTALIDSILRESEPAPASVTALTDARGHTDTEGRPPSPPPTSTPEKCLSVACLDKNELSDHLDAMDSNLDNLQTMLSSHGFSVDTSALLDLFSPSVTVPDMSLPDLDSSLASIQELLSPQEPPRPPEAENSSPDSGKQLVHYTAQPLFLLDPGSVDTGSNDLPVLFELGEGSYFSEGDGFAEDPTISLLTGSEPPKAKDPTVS
Chain of CRX (O43186 whole entry): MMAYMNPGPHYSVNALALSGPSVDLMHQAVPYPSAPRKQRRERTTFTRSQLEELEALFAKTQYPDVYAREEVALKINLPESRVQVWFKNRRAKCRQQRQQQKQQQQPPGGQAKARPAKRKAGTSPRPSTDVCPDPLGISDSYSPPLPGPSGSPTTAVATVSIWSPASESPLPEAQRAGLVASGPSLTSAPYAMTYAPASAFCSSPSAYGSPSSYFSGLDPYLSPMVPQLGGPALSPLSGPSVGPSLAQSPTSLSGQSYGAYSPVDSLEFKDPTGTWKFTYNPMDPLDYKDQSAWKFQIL
Chain of ETV1 (P50549 whole entry): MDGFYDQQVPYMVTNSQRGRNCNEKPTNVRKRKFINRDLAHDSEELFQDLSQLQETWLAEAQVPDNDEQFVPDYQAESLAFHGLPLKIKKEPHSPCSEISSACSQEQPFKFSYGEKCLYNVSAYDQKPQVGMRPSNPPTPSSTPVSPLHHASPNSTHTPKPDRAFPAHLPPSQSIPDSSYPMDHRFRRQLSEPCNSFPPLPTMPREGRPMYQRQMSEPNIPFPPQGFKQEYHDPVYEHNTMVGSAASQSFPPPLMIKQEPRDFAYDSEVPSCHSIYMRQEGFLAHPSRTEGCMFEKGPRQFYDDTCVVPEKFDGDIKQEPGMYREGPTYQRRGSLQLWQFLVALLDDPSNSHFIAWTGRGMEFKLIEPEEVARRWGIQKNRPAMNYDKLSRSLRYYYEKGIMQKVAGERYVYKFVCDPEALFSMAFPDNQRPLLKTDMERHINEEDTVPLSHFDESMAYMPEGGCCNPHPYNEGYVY
Chain of ETV5 (P41161 whole entry): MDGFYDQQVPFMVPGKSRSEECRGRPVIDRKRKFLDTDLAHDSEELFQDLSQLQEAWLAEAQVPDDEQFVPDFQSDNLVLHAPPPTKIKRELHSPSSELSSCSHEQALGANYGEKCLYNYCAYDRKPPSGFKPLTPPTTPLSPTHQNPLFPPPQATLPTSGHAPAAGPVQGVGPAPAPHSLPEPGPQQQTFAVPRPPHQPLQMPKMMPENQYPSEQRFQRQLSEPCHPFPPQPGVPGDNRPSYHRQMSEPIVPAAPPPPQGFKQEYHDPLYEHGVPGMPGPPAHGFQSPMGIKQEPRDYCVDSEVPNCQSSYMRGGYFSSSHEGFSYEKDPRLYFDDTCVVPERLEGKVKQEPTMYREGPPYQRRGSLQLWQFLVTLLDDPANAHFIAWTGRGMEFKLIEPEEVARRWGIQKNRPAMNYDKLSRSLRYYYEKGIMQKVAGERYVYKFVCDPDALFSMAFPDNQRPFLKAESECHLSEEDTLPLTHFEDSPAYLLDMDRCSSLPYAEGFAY

For AAATGG, the binding signal was 1.52 fold enrichment (6-mer frequency, TF over GST control) in assay [1]; 1.42 fold enrichment (6-mer frequency, TF over GST control) in assay [2]; 1.49 fold enrichment (6-mer frequency, TF over GST control) in assay [3]; 1.56 fold enrichment (6-mer frequency, TF over GST control) in assay [4]; 1.49 fold enrichment (6-mer frequency, TF over GST control) in assay [5]; 1.55 fold enrichment (6-mer frequency, TF over GST control) in assay [6]. The binding signal was 1.59 fold enrichment (6-mer frequency, TF over GST control) in [7]; 1.43 fold enrichment (6-mer frequency, TF over GST control) in assay [8]; 1.47 fold enrichment (6-mer frequency, TF over GST control) in [9]; 1.42 fold enrichment (6-mer frequency, TF over GST control) in [10]; 1.56 fold enrichment (6-mer frequency, TF over GST control) in assay [11]; 1.27 fold enrichment (6-mer frequency, TF over GST control) in [12]. For the same sequence, the binding signal in assay [13] is 1.51 fold enrichment (6-mer frequency, TF over GST control); in [14], 1.49 fold enrichment (6-mer frequency, TF over GST control); in assay [15], 1.5 fold enrichment (6-mer frequency, TF over GST control); in assay [16], 1.47 fold enrichment (6-mer frequency, TF over GST control); in assay [17] it was 1.48 fold enrichment (6-mer frequency, TF over GST control); in assay [18], 1.22 fold enrichment (6-mer frequency, TF over GST control). For the same sequence, the binding signal in assay [19] is 1.5 fold enrichment (6-mer frequency, TF over GST control).
